Data as given in PubChem BioAssay (Tox21).
Inconclusive results are not listed. Active and inactive are the calls of the source. Unless noted, the call rests on the fitted dose curve.

Key:
[1] = qHTS assay to identify small molecule antagonists of the vitamin D receptor (VDR) signaling pathway - cell viability counter screen (AID 743225; active means well fitted curve in the direction sought with a large enough effect in the repeat runs; an effect the other way counts as inactive or inconclusive; further: on the % scale 0 is the no-effect control and ±100 the full control effect; nearly all actives have a fitted effect of over 50% in size)
Procedure, shortened: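 Same-well multiplex: following 16 h treatment of HEK 293T cells carrying a UAS-driven beta-lactamase reporter with compound and agonist (3 nM final), and a 2 h FRET substrate step, CellTiter-Glo was added and luminescence read after 30 min.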

[2] = qHTS assay to identify small molecule agonists of the NFkB signaling pathway - cell viability counter screen (AID 1159515); further: series mostly up to about 61 µM; on the % scale 0 is the no-effect control and ±100 the full control effect; nearly all actives have a fitted effect of over 55% in size
Procedure, shortened: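 Tox21 library compounds were tested for cytotoxicity against NFkB-bla ME-180 cells during a 5 hr exposure at 37 C. CellTiter-Glo luminescence served as the viability read-out.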

[3] = qHTS assay to identify small molecule agonists of the endoplasmic reticulum stress response signaling pathway (AID 1159516; active means well fitted activation curve with a large enough effect in the signal ratio in the repeat runs, not every such curve was filed as active; the % refers to the signal ratio; further: on the % scale 0 is the no-effect control and ±100 the full control effect)
Procedure, shortened: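 Fluorescence at 460 and 530 nm (405 nm excitation) reports beta-lactamase from an ER stress response element in HeLa cells treated 5 hr at 37 C.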

[4] = qHTS assay to identify small molecule agonists of the endoplasmic reticulum stress response signaling pathway - cell viability counter screen (AID 1159517); further: series mostly up to about 61 µM; on the % scale 0 is the no-effect control and ±100 the full control effect; nearly all actives have a fitted effect of over 50% in size
Procedure, shortened: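 Steps: seed 1,500 ESRE-bla HeLa cells per well; incubate overnight at 37 C, 5% CO2; add compounds in DMSO for 5 hr; run FRET substrate 2 hr RT; add CellTiter-Glo, wait 30 min, read luminescence.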

[5] = qHTS assay to identify small molecule antagonists of the retinoid-related orphan receptor gamma (ROR-gamma) signaling pathway - cell viability counter screen (AID 1159520; active means well fitted curve in the direction sought with a large enough effect in the repeat runs; an effect the other way counts as inactive or inconclusive; further: on the % scale 0 is the no-effect control and ±100 the full control effect; nearly all actives have a fitted effect of over 50% in size)
Procedure, shortened: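 Tet-on ROR gamma CHO cells were given compounds for 2 hr, then doxycycline hyclate at 1 uM final, and incubated 16 hr at 37 C. Viability was measured as ATP content by CellTiter-Glo luminescence.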

[6] = biological target: Nuclear receptor ROR-gamma (Homo sapiens) (UniProt P51449); assay: qHTS assay to identify small molecule antagonists of the retinoid-related orphan receptor gamma (ROR-gamma) signaling pathway (AID 1159521; active means well fitted curve in the direction sought with a large enough effect in the repeat runs; an effect the other way counts as inactive or inconclusive;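 further: CHO cells with doxycycline inducible ROR-gamma driving an RORE luciferase reporter; top concentration of the series differs between compounds; on the % scale 0 is the no-effect control and ±100 the full control effect; nearly all actives have a fitted effect of over 50% in size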)
Procedure, shortened: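 Inducible-expression reporter assay: doxycycline (1 uM final) switched on RORγ in CHO cells bearing a ROR response element-luciferase construct, with test compounds present from 2 h beforehand. Decreased luminescence after 16 h defined antagonist activity.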

[7] = qHTS assay to identify small molecule agonists of the AP-1 signaling pathway - cell viability counter screen (AID 1159525); further: nearly all actives have a fitted effect of over 55% in size
Procedure, shortened: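 Same-well cytotoxicity counter screen of the Tox21 10K library in ME-180 cells. The readout is ATP-dependent luminescence after 5 h compound treatment. Data are normalised to DMSO and tetra n-octyl ammonium bromide controls.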

[8] = qHTS assay to identify small molecule agonists of the AP-1 signaling pathway (AID 1159526); further: on the % scale 0 is the no-effect control and ±100 the full control effect
[9] = biological target: Retinoic acid receptor RXR-alpha (Homo sapiens) (UniProt P19793); assay: qHTS assay to identify small molecule agonists of the RXR signaling pathway (AID 1159527); further: on the % scale 0 is the no-effect control and ±100 the full control effect; nearly all actives have a fitted effect of over 35% in size
Procedure, shortened: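 Compounds in DMSO were added to RXR-alpha-UAS-bla HEK 293T cells kept in 2% charcoal-stripped serum, and incubated 16 hr at 37 C with 5% CO2. Reporter signal came from a 2 hr B/G FRET substrate step.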

[10] = qHTS assay to identify small molecule agonists of the RXR signaling pathway - cell viability counter screen (AID 1159529; active means well fitted curve in the direction sought with a large enough effect in the repeat runs; an effect the other way counts as inactive or inconclusive)
Procedure, shortened: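 Counter screen: CellTiter-Glo luminescence. Cells: RXR-alpha-UAS-bla HEK 293T. Medium: 2% charcoal-stripped FBS. Treatment: 16 h, 37 C. Reagent incubation: 30 min, RT.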

Retinoic acid receptor RXR-alpha (Homo sapiens), sequence (P19793 whole entry, looked up): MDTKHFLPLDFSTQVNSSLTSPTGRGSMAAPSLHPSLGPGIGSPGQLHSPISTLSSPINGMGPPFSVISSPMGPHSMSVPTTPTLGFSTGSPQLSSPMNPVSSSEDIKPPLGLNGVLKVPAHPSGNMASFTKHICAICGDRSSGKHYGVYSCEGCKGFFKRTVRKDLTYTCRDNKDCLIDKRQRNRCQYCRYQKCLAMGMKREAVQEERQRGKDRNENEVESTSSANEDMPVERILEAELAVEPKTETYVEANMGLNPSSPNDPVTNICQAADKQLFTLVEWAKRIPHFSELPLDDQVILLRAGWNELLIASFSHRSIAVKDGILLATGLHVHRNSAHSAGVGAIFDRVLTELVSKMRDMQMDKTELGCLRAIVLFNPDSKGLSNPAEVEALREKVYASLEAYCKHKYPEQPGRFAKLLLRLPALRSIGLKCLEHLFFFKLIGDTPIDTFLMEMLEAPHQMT

Cc1ccc(S(=O)(=O)NC(=O)NN2CC3CCCC3C2)cc1 (stereo unspecified)
inactive: outcome [1] | outcome [2] | Potency [3] | outcome [4] | outcome [5] | outcome [6] | outcome [7] | Potency [8] | Potency [9] | Potency [10]

CCOC(=O)CC
inactive: outcome [2] | Potency [3] | outcome [4] | outcome [5] | outcome [6] | outcome [7] | Potency [8] | Potency [9] | Potency [10]

C[C@@H]1CCC[C@H](C)N1CCCC(O)(c1ccccc1)c1ccccn1 (stereo partly specified)
inactive: outcome [1] | outcome [2] | Potency [3] | outcome [4] | outcome [5] | outcome [6] | outcome [7] | Potency [8] | Potency [9] | Potency [10]

CCN(CC)CC
inactive: outcome [1] | outcome [2] | Potency [3] | outcome [4] | outcome [5] | outcome [6] | outcome [7] | Potency [8] | Potency [9] | Potency [10]

CC1(C)C(=O)C(C)(C)C1=O
inactive: outcome [1] | outcome [2] | Potency [3] | outcome [4] | outcome [5] | outcome [6] | outcome [7] | Potency [8] | Potency [9] | Potency [10]

CC(C)(O)CCCC1=CCC(C=O)CC1 (stereo unspecified)
inactive: outcome [1] | outcome [2] | Potency [3] | outcome [4] | outcome [5] | outcome [6] | outcome [7] | Potency [8] | Potency [9] | Potency [10]

CC/C=C\CCCCCCCCCCOC(C)=O
inactive: outcome [2] | Potency [3] | outcome [4] | outcome [5] | outcome [6] | outcome [7] | Potency [8] | Potency [9] | Potency [10]

Clc1cc(Cl)c(Cl)c(Cl)c1Cl
inactive: outcome [1] | outcome [2] | Potency [3] | outcome [4] | outcome [5] | outcome [6] | outcome [7] | Potency [8] | Potency [9] | Potency [10]

C=CC(=O)OCCOCCOCC
inactive: outcome [2] | Potency [3] | outcome [4] | outcome [5] | outcome [6] | outcome [7] | Potency [8] | Potency [9] | Potency [10]

CCCCC(O)/C=C(C)/C=C/C=C/C(=O)N1CCCC1=O (stereo unspecified)
inactive: outcome [1] | outcome [2] | Potency [3] | outcome [4] | outcome [5] | outcome [6] | outcome [7] | Potency [8] | Potency [9] | Potency [10]

CNC(=O)c1c(I)c(NC(C)=O)c(I)c(C(=O)O)c1I
inactive: outcome [1] | outcome [2] | Potency [3] | outcome [4] | outcome [5] | outcome [6] | outcome [7] | Potency [8] | Potency [9] | Potency [10]

CCOC(=O)c1ccc(N(C)C)cc1
inactive: outcome [1] | outcome [2] | Potency [3] | outcome [4] | outcome [5] | outcome [6] | outcome [7] | Potency [8] | Potency [9] | Potency [10]

Nc1ccc(C(=O)NCC(=O)O)cc1
inactive: outcome [1] | outcome [2] | Potency [3] | outcome [4] | outcome [5] | outcome [6] | outcome [7] | Potency [8] | Potency [9] | Potency [10]

CNC(C)=O
inactive: outcome [1] | outcome [2] | Potency [3] | outcome [4] | outcome [5] | outcome [6] | outcome [7] | Potency [8] | Potency [9] | Potency [10]

C[Si](C)(C)O[Si](O)(O)O
inactive: outcome [1] | outcome [2] | Potency [3] | outcome [4] | outcome [5] | outcome [6] | outcome [7] | Potency [8] | Potency [9] | Potency [10]

O=C1CCCc2c(O)cccc21
inactive: outcome [1] | outcome [2] | Potency [3] | outcome [4] | outcome [5] | outcome [6] | outcome [7] | Potency [8] | Potency [9]

CCCCCCCCS(=O)(=O)O
inactive: outcome [1] | outcome [2] | Potency [3] | outcome [4] | outcome [5] | outcome [6] | outcome [7] | Potency [8] | Potency [9]

N=C(N)N1CCc2ccccc2C1
inactive: activity, negative = cytotoxic [2] 6.23% [at 6.95 µM] | activation [3] 1.42% [at 6.95 µM] | activity change, negative = cytotoxicity [4] 3.62% [at 6.95 µM] | activity, negative = cytotoxicity [5] 7.51% [at 8.39 µM] | activity change, negative = inhibition [6] -0.777% [at 8.39 µM] | viability change, negative = cytotoxic [7] 6.37% [at 6.97 µM] | activation [8] -0.863% [at 6.97 µM] | activity change, negative = cytotoxicity [10] 2.64% [at 6.97 µM]

CSC(=O)c1cccc2nnsc12
inactive: outcome [1] | outcome [2] | Potency [3] | outcome [4] | outcome [5] | outcome [6] | outcome [7] | Potency [8] | Potency [9]

CCC(C)(C)C
inactive: outcome [1] | outcome [2] | Potency [3] | outcome [4] | outcome [5] | outcome [6] | outcome [7] | Potency [8] | Potency [9] | Potency [10]

C=CC(=O)CC
inactive: outcome [1] | outcome [2] | Potency [3] | outcome [4] | outcome [5] | outcome [6] | outcome [7] | Potency [8] | Potency [10]

C=COCCCCO
inactive: outcome [1] | outcome [2] | Potency [3] | outcome [4] | outcome [5] | outcome [6] | outcome [7] | Potency [8] | Potency [9] | Potency [10]

O=c1[nH]c(=O)c2cn[nH]c2[nH]1
inactive: outcome [1] | outcome [2] | Potency [3] | outcome [4] | outcome [5] | outcome [6] | outcome [7] | Potency [8] | Potency [9] | Potency [10]

CC(C)(C)c1ccc(N)cc1
inactive: outcome [1] | outcome [2] | Potency [3] | outcome [4] | outcome [5] | outcome [6] | outcome [7] | Potency [8] | Potency [9] | Potency [10]
